The full ranking holds about 33,000 sequences; the median of “E-score (-0.5 to 0.5)” is about -0.015, and the highest 2% start at about 0.3. This excerpt belongs to a sample that is enriched for the highest values.
biological target: T1, Abf1 (UniProt P14164); assay: PBM E-score (8-mer binding enrichment) (E-score (-0.5 to 0.5)); higher = stronger / more preferred TF binding; conditions: protein concentration: 200 nM; construct: GST-full length
T1 sequence: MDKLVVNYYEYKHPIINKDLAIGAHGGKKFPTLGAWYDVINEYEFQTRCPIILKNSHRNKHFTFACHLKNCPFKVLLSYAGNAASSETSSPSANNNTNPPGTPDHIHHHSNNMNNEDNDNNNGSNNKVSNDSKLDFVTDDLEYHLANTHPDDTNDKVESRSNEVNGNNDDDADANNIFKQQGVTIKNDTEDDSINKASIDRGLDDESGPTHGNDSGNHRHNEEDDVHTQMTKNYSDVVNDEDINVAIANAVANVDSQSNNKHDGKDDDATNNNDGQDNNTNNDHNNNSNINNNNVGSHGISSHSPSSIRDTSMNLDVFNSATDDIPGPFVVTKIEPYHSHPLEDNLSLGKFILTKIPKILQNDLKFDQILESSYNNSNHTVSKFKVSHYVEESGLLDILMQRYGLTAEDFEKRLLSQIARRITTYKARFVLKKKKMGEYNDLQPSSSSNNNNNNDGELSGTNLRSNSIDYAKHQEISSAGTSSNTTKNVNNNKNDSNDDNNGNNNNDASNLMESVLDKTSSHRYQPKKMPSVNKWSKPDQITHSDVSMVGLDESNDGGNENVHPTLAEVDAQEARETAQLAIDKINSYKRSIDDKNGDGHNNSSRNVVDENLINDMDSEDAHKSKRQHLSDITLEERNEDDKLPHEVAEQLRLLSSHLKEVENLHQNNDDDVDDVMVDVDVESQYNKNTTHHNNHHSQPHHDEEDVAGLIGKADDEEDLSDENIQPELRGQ
Procedure: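 Universal 'all 10-mer' protein binding microarrays (Agilent AMADID 015681) probed with GST-tagged S. cerevisiae TFs (full-length or DBD) made by in vitro transcription/translation (PURExpress), about 100-200 nM. Bound TF was detected with fluorescent anti-GST. Each ungapped 8-mer (which stands for itself and its reverse complement) is scored by the PBM enrichment score (E-score), a modified Wilcoxon-Mann-Whitney statistic from -0.5 to +0.5, computed with the Universal PBM Analysis Suite. Scale: above 0.35 generally sequence-specific binding.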

Sequence | PBM E-score
AATCGTCC | 0.168
GCCCGAGA | -0.194
ACACTACA | 0.169
AATCGTCT | 0.269
GAGTGACC | 0.207
AGTATGAC | 0.186
GCCACGAA | 0.0988
ACCGTAAG | 0.226
AAAGTGAC | 0.343
ACGTGTAA | 0.235
GGACATCA | 0.215
GCTGACAA | 0.0133
TATGGGCA | -0.0697
CCCCATCA | -0.235
TGACGTCA | 0.314
AGACGAAG | 0.135
CCCTTAGG | -0.0737
GCCAGCCC | -0.375
CTGATCAA | -0.114
ATGGTGGC | -0.387
GCCTAGGA | -0.178
GTGTGATA | 0.327
AGACCGAC | -0.00992
CTATCATA | 0.143
CCTTGAAG | -0.111

Sequence | PBM E-score
GGATATTA | 0.088
CACGAAAG | 0.272
AGGACAAA | 0.121
ACTTCGTA | 0.297
CATTGTGC | -0.115
GAGCCTAC | -0.171
ATGATGCA | 0.309
ATCGTGCG | 0.366
ATATCGCC | 0.269
ACTGCGAT | -0.0827
GGACGATA | 0.268
TAGACGGA | 0.122
GACGGCAA | 0.246
AAGGACCG | -0.16
AGTATAAC | 0.194
CGTGTGGC | 0.0664
AAACTCCT | -0.13
GCGACGAC | 0.098
TGCACGAA | 0.368
CACTGAGA | -0.104
ATAATGAG | 0.117
GCGTGTGA | -0.00541
ACGTATGA | 0.332
AAATCTAG | 0.045
GTGGAGAA | 0.0678

Sequence | PBM E-score
CTATTAAA | -0.0136
GATATATA | 0.289
ATCATCGG | 0.116
CGTACGCA | 0.217
CTAACCTC | -0.0908
ACCGGACC | -0.113
CATCGTGC | 0.314
ATTTCCGG | 0.0492
CACGAACG | 0.372
ATCACTAG | 0.357
ATAGTATG | 0.161
ATACGATG | 0.261
CACGGACG | 0.337
CGCCTGTA | -0.234
ATTATACG | 0.331
CAGCCGTA | 0.192
GGGTTATA | -0.105
ATTAAGTA | 0.133
CGGCCCAC | -0.208
ACCGATAT | 0.0499
CCGCACGG | 0.0967
GGGTCTAA | -0.112
AATTGAAA | 0.116
ATATCGCA | 0.144
AGTGACCA | 0.308

Sequence | PBM E-score
CACTCGGC | -0.0263
TTATTAAA | 0.116
CCTCCGCC | -0.059
AAAGTGAG | 0.2
GCCATTAA | 0.0468
AGATCACT | 0.437
ATCATGAG | 0.238
ATATAATA | 0.0977
CGACCTCA | 0.00561
CGTGACCA | 0.0961
AGCGGACT | -0.23
CTTGCATA | 0.0552
ACGACCAG | 0.301
CGTCGTCC | 0.307
CGGCAGGC | -0.0216
GGTGACCA | 0.0526
GCACAGCC | -0.204
CGATGGCG | -0.0766
CAAAATCA | 0.173
GAGCCCCC | -0.283
CATGTACA | -0.0299
TACGATCA | 0.208
GGTATGAC | -0.0891
AAAAGGCT | -0.0975
CGTACCAA | 0.353

Sequence | PBM E-score
CGGTACGA | 0.291
AACGACGG | 0.249
ATATCACG | 0.401
GCACGAAC | 0.269
ACCCGTAC | 0.299
ATAATTAA | 0.274
CGTCATAG | 0.143
GTAAGAAA | 0.176
CCAGTGAG | -0.251
CTCGAATC | -0.0489
ACACGAAA | 0.288
CGAAGTGA | 0.272
ACCCGTAG | -0.248
ATTCTATC | 0.127
AGACGGCG | 0.306
AACCGTGG | -5e-05
AATGAGAT | 0.148
CTGTGCAA | 0.0274
CCCTCGTA | 0.126
TCGTGTCA | 0.326
ACTTATCA | 0.231
ACTTTCAA | 0.159
GATGATCC | 0.0853
GCTATCAC | 0.211
AGATTTCA | -0.0514

Sequence | PBM E-score
CAACCAGG | -0.288
ATCAGGGA | -0.0561
CATATCAG | 0.0515
CAGCGATG | -0.0769
ACGACCTG | 0.0542
CTCACTTC | -0.0359
CTATGGGA | -0.0561
GCAGTTAA | -0.0142
CAGTAATA | 0.304
ATCACTCG | 0.31
ATTGCACA | 0.0349
CACTGTCA | 0.234
TCGTGTAA | 0.343
CTAAATCC | 0.0568
TATTATGA | 0.0866
ACGCACCA | -0.101
GCCATAGA | -0.126
TACGAAGA | 0.334
ATTTTACC | 0.11
ACGCACGT | 0.105
CTGATGAC | 0.203
CTTCGACC | -0.0331
AATTCGTG | 0.224
ATACGACA | 0.296
GTGACCAC | 0.175

Sequence | PBM E-score
AACGAAAC | 0.101
ATTCGTAG | 0.191
GATCCTCA | 0.019
CGAATGAA | -0.164
AGGCTTAT | -0.0827
TCAGACGA | 0.305
CTTTGCAC | 0.209
ACATCATC | 0.328
GTGATCTA | 0.407
GAGTGAGC | 0.033
CGGCGTCA | -0.103
ACGTATGG | 0.136
CTTATCAC | 0.369
CGAGTCAA | -0.0144
GATCGCGA | 0.315
CCAGGGGC | -0.331
GAACAGTC | -0.0496
CGACACGA | 0.298
CGTTATAC | 0.303
AATAAAAT | 0.2
CCGTGACC | 0.157
CCGTACTA | 0.338
ACCAAAAC | 0.0329
AATGACGA | 0.36
GCGAACTA | -0.0767

Sequence | PBM E-score
AGTACGGC | 0.224
ATGTCACC | 0.429
CGTCCATC | 0.0706
CTTAGTGC | -0.0935
GGGACGAA | 0.0455
CGTGATGC | 0.0552
TAAGTCTA | -0.136
ATTATTTA | 0.254
TACGACCA | 0.242
CTGCCGTA | 0.122
ACGCACAC | 0.0964
CCAAAAGC | -0.0875
CATCCGAC | 0.151
AAAGGATT | -0.105
GGATCACA | 0.00896
CATCGTAA | 0.106
TCGACAAA | -0.0435
ATAGTGAT | 0.436
GAGTAAAA | 0.0646
GTTTATGA | 0.11
ACCATCCC | -0.155
CTGCCATA | -0.0819
CTATGTCA | 0.31
AAGTGACG | 0.352
ACTTAGGC | -0.111

Sequence | PBM E-score
AATACGGG | 0.202
ATCTCGCG | 0.206
CATCGTGA | 0.135
ATGATTGG | -0.094
GGGACAAC | -0.0272
CGATAACA | 0.106
ACCGACAA | 0.115
ACCCACGA | 0.287
ACCGCTCA | 0.0985
CGTAAATC | 0.131
TCGAGCAA | 0.1
CCGCGACC | -0.0179
GACTGCGA | -0.206
GGTGATAC | 0.186
ACCACGAA | 0.0971
CTTAGTGA | 0.305
GATCACGC | 0.366
TGATATAA | 0.281
GCTTCGTA | 0.313
